“And” between values parts separate entries of the source, which are not always exact repeats. Identical values can stand only once.
Legend:
Assay in all cases: cell viability relative to vehicle control; higher = less cytotoxic
Details in all cases: 10 µM
[1] = tested on: K562
Summary of the method: (§1)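 Screening covered the Selleck bioactive, kinase and epigenetic probe libraries, less identity-inconsistent compounds, on CRISPR-edited mutant clones and isogenic wild-type clones of four leukaemia lines. Cells, at 2000 per well in 50 µL medium, received a single 10 µM acoustically dispensed dose. After 48 h the supernatant was removed and CellTiter-Glo luminescence was read. Viability was analysed in Genedata Screener as percent of the on-plate vehicle control.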

[2] = tested on: MARIMO
Summary of the method: as §1

[3] = tested on: MOLM14
Summary of the method: as §1

[4] = tested on: OCI-AML2
Summary of the method: as §1

Row | SMILES | cell viability ([1]; SRSF2 genotype: SRSF2 P95H/wt) | cell viability ([1]; SRSF2 genotype: SRSF2 wt/wt) [%] | cell viability ([2]; SRSF2 genotype: SRSF2 P95H/wt) [%] | cell viability ([2]; SRSF2 genotype: SRSF2 wt/wt) [%] | cell viability ([3]; SRSF2 genotype: SRSF2 P95H/wt) [%] | cell viability ([3]; SRSF2 genotype: SRSF2 wt/wt) [%] | cell viability ([4]; SRSF2 genotype: P95H/wt) [%] | cell viability ([4]; SRSF2 genotype: wt/wt) [%]
1 | O=C(O)/C=C/c1ccc(O)cc1 [p-Coumaric Acid] | 101% and 108% | 110 | 108 | 110 | 107 | 107 | 109 | 103
2 | O=c1cc(-c2ccc(O)cc2)oc2cccc(O)c12 [4',5-Dihydroxyflavone] | 89.4% and 86% | 89.7 | 84.4 | 84.6 | 64.3 | 72.5 | 66.4 | 69.4
3 | COc1nc(OCc2cccc(-c3ccccc3)c2C)ccc1CNCCNC(C)=O [BMS202 (PD-1/PD-L1 inhibitor 2)] | 10.8% and 26.5% | 32.6 | 60.9 | 59 | 41.6 | 31.9 | 53.5 | 51.3
4 | Cc1cc(Nc2cc(N3CCN(C)CC3)nc(/C=C/c3ccccc3)n2)n[nH]1 [ENMD-2076 L-(+)-Tartaric acid] | 22.5% and 29.7% | 22.9 | 34.8 | 30.7 | 2.93 | 6.51 | 7.71 | 14.7
5 | CC(CN(C)C)Oc1nc(Nc2cc3cccc(Cl)c3cn2)cnc1C#N (stereo not drawn) | 50.7% and 62.5% | 44.9 | 62.2 | 56.3 | 15.7 | 8.7 | 17 | 18.5
6 | N#Cc1ccc(COC[C@H]2O[C@@H](n3c(NCc4ccc(Cl)c(Cl)c4)nc4c(N)ncnc43)[C@H](O)[C@@H]2O)cc1 | 52% and 62.8% | 45.7 | 32.5 | 35.6 | 26 | 14.3 | 35.1 | 34.8
7 | CO[C@@H]1[C@@H](OC)[C@H](C)[C@@](O)(CC(=O)O)O[C@H]1[C@H](C)[C@H]1O[C@@]2(CC[C@@](C)([C@H]3CC[C@@](C)([C@@H]4O[C@@H]([C@H]5O[C@](C)(O)[C@H](C)C[C@@H]5C)C[C@@H]4O[C@@H]4C[C@H](OC)[C@@H](OC)[C@H](C)O4)O3)O2)C[C@H](O)[C@H]1C [Maduramycin Ammonium] | 3.55% and 4.75% | 8.25 | 22.7 | 17.7 | 25.6 | 22.5 | 1.54 | 8.79
8 | O=C(O)c1cc(O)ccc1O [Gentisic acid] | 100% and 104% | 99.6 | 101 | 105 | 101 | 102 | 102 | 111
9 | OC(Cn1cncn1)(Cn1cncn1)c1ccc(F)cc1F [Fluconazole] | 112% and 99.8% | 101 | 98 | 107 | 103 | 101 | 96.9 | 95.7
10 | COc1cc(-c2cn(C)c(=O)c3cnccc23)cc(OC)c1CN(C)C | 104% and 95.7% | 105 | 99.4 | 87.2 | 103 | 95.9 | 98.6 | 113
11 | O=C(Nc1ccccc1)Nc1ccc(-c2ccc(C(=O)[C@@H]3CCC[C@H]3C(=O)O)cc2)cc1 | 96.9% and 97.6% | 98.8 | 106 | 106 | 102 | 103 | 103 | 109
12 | OCC1OC(OC2OC(CO)C(O)C(O)C2O)C(O)C(O)C1O [D-(+)-Trehalose Anhydrous] | 109% and 105% | 114 | 111 | 99.1 | 107 | 107 | 99.6 | 102
13 | CCOC(=O)c1c2c3c(cccc3[nH]c1=O)C(=O)c1ccccc1-2 | 95.8% and 97.2% | 90.7 | 84 | 96.1 | 90.7 | 95.8 | 92.4 | 101
14 | O=C(C=CC=Cc1ccccc1)CCc1ccccc1 [Alnustone] | 105% and 100% | 91.8 | 92 | 87.5 | 88.1 | 87.4 | 76.6 | 95.6
15 | Cc1cc(=O)[nH]c(=S)[nH]1 [Methylthiouracil] | 99.3% and 106% | 90.5 | 96.7 | 107 | 99.9 | 103 | 95.5 | 104
16 | Cc1cc(F)c(C(=O)Nc2cccc(-c3nncn3C(C)C)n2)cc1-n1cnc(C2CC2)c1 [Selonsertib (GS-4997)] | 78.6% and 86.2% | 82 | 57.1 | 72.1 | 63.5 | 68.5 | 49.5 | 62
17 | COC(=O)N[C@H](C(=O)N1CCC[C@H]1c1nc(-c2ccc3c(c2)O[C@@H](c2ccccc2)n2c-3cc3cc(-c4c[nH]c([C@@H]5CCCN5C(=O)[C@@H](NC(=O)OC)C(C)C)n4)ccc32)c[nH]1)C(C)C [Elbasvir] | 87.7% and 92% | 86.9 | 68.6 | 77.3 | 81.9 | 87.8 | 91 | 88
18 | COc1ccc2cc([C@H](C)C(=O)O)ccc2c1 [Naproxen Sodium] | 99.4% and 104% | 96.2 | 101 | 97.2 | 98.6 | 102 | 105 | 98.7
19 | O=C[C@H](O)[C@@H](O)[C@H](O)CO [Xylose] | 95% and 93.8% | 96 | 90.4 | 96.1 | 91.8 | 95.2 | 103 | 88.2
20 | CN1CC[C@H](c2c(O)cc(O)c3c(=O)cc(-c4ccccc4Cl)oc23)[C@H](O)C1 [Flavopiridol (Alvocidib)] | 6.41% and 17.6% | 8.24 | 10.4 | 4.67 | 3.1 | 0.32 | 4.93 | 15.2
21 | CC(=O)O/N=C1/C(c2c(O)[nH]c3cc(Br)ccc23)=Nc2ccccc21 [BIO-acetoxime] | 32.5% and 23.4% | 25.4 | 82.2 | 88.4 | 33.1 | 24.4 | 73.2 | 76.2

Row | SMILES | cell viability ([1]; SRSF2 genotype: SRSF2 P95H/wt) | cell viability ([1]; SRSF2 genotype: SRSF2 wt/wt) [%] | cell viability ([2]; SRSF2 genotype: SRSF2 P95H/wt) [%] | cell viability ([2]; SRSF2 genotype: SRSF2 wt/wt) [%] | cell viability ([3]; SRSF2 genotype: SRSF2 P95H/wt) [%] | cell viability ([3]; SRSF2 genotype: SRSF2 wt/wt) [%] | cell viability ([4]; SRSF2 genotype: P95H/wt) [%] | cell viability ([4]; SRSF2 genotype: wt/wt) [%]
22 | CN(NC(=O)CC(=O)NN(C)C(=S)c1ccccc1)C(=S)c1ccccc1 [Elesclomol (STA-4783)] | 28.9% and 15.4% | 51.2 | 11.8 | 21.5 | 0.35 | 0.25 | 2.86 | 12.4
23 | COc1cc(O)c2c(c1)C(=O)c1cc(C)cc(O)c1C2=O [Rheochrysidin (Physcione)] | 96.9% and 101% | 95.5 | 98.4 | 111 | 102 | 103 | 92.5 | 102
24 | CC(O)c1cc(C(=O)N[C@@H](C)Cn2ccc(-c3ccc(C#N)c(Cl)c3)n2)n[nH]1 (stereo partly drawn) | 87.9% and 91.4% | 93.3 | 90.6 | 93.5 | 98.8 | 98 | 91.4 | 102
25 | CC1(C)CC[C@]2(C)CC[C@]3(C)C(=CC[C@@H]4[C@@]5(C)CC[C@@H](O)[C@](C)(C(=O)O)[C@@H]5CC[C@]43C)[C@@H]2C1 | 97.6% and 95.5% | 97.8 | 97.8 | 108 | 102 | 103 | 94.4 | 96.1
26 | CC(=O)OCCc1ccc(O)c(O)c1 [Hydroxytyrosol Acetate] | 93.5% and 95.4% | 104 | 85.5 | 98.6 | 95.7 | 103 | 108 | 110
27 | Cc1ccc(C(=O)O)c(O)c1 [4-Methylsalicylic acid] | 107% and 102% | 103 | 108 | 111 | 99.7 | 109 | 99.3 | 95.5
28 | COc1cc2c(c(O)c1OC)-c1c(cc(OC)c(OC)c1OC)C[C@@H](C)[C@@H](C)C2 [Schisanhenol] | 96.7% and 100% | 97.1 | 100 | 107 | 90.3 | 96.8 | 91.7 | 102
29 | Cn1cc(-c2ccc3ncc(Cc4ccc5ncccc5c4)n3n2)cn1 | 108% and 96.6% | 98 | 102 | 101 | 87.7 | 101 | 72.5 | 79.3
30 | Nc1nc2cc(-c3ccc4ncc(C(=O)N5CCOCC5)n4c3)ccc2o1 [Serabelisib (INK-1117,MLN-1117,TAK-117)] | 92.2% and 98.4% | 84.2 | 64.5 | 72.4 | 57.7 | 65.2 | 53 | 65.4
31 | Cc1c(Nc2ncccc2C(=O)O)cccc1C(F)(F)F [Flunixin meglumin] | 95.8% and 87.2% | 93.9 | 89.8 | 96.2 | 87.4 | 89.4 | 90.4 | 101
32 | Clc1ccccc1C(c1ccccc1)(c1ccccc1)n1ccnc1 [Clotrimazole (Canesten)] | 92.1% and 91.2% | 75.9 | 81.5 | 87.3 | 89.4 | 84.6 | 77.4 | 90
33 | O=C1CCN(c2ccccc2)N1 [Phenidone] | 106% and 107% | 103 | 102 | 105 | 100 | 105 | 99.5 | 111
34 | CCOC(=O)C1=C(C)NC(C)=C(C(=O)OCC)C1c1ccccc1/C=C/C(=O)OC(C)(C)C [Lacidipine (Lacipil, Motens)] | 51% and 64.8% | 53.2 | 53.8 | 40.3 | 49.7 | 39.8 | 44 | 42.9
35 | CN(CCNc1ccnc2cc(Cl)ccc12)CCNc1ccnc2cc(Cl)ccc12 | 17.1% and 23.8% | 18.8 | 19.4 | 11.8 | 0.51 | 0.43 | 0.35 | 0.6
36 | O=C(NCCCn1ccnc1)c1cc(-c2ccco2)on1 | 87.3% and 91.7% | 87.1 | 68.9 | 79.4 | 45.7 | 44.4 | 77.2 | 72.6
37 | O=C1CC[C@@H](C(=O)N2CSC[C@H]2C(=O)O)N1 [Pidotimod] | 99.7% and 104% | 101 | 104 | 99.1 | 104 | 104 | 114 | 104
38 | Cc1[nH]c(/C=C2\C(=O)Nc3ccccc32)c(C)c1CCC(=O)O [Orantinib (TSU-68, SU6668)] | 98.7% and 95.2% | 95.5 | 96.3 | 103 | 82 | 89.2 | 75.2 | 84.2
39 | CC[C@H]1OC(=O)[C@H](C)[C@@H](O[C@H]2C[C@@](C)(OC)[C@@H](O)[C@H](C)O2)[C@H](C)[C@@H](O[C@@H]2O[C@H](C)C[C@H](N(C)C)[C@H]2O)[C@](C)(O)C[C@@H](C)/C(=N\OCOCCOC)[C@H](C)[C@@H](O)[C@]1(C)O [Roxithromycin (Roxl-150)] | 104% and 106% | 94.9 | 103 | 105 | 101 | 100 | 93.6 | 105
40 | Cc1ccccc1CN1C2=NCCN2C(=O)C2=C1CCN(Cc1ccccc1)C2 [TIC10 analogue] | 98.2% and 97.9% | 95.9 | 104 | 104 | 103 | 103 | 88 | 101
41 | CC(C)C(=O)OCC(=O)[C@@]12O[C@H](C3CCCCC3)O[C@@H]1C[C@H]1[C@@H]3CCC4=CC(=O)C=C[C@]4(C)[C@H]3[C@@H](O)C[C@@]12C [Ciclesonide] | 57% and 55.7% | 62.1 | 63.6 | 68.9 | 41.4 | 41.6 | 25.5 | 59.6

Source: the supplement of paper PMC10981050
